Experimental findings from PubChem BioAssay (NCI) are described below.

This is part of a sample that, as a whole, favours compounds with a hit. Of some 83,000 tested, about 20% had one in any assay.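 Treatment: one concentration, 48 hours, 96-well format. Scoring: percent growth, with anything below 10 considered active.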 A number with no mark means an inactive call. Calls of active or inactive are those of the source.

Some test systems named below: HT29 colon; SNB-75 CNS; SNB-19 CNS; U251 CNS; PC-3 prostate; SK-MEL-5 melanoma; UACC-62 melanoma; LOX IMVI melanoma; SK-MEL-28 melanoma; SK-MEL-2 melanoma; EKVX NSCLC; SN12C renal; UO-31 renal; TK-10 renal; ACHN renal; CAKI-1 renal; A498 renal; CCRF-CEM leukemia; MOLT-4 leukemia; SR leukemia.
Test in all cases: NCI-60 one-dose screen, 48 h (100 = growth as untreated, 0 = no growth, -100 = all killed)
Common to all, as to conditions: 10 µM unless noted

Regarding `COc1ccc(-n2nc3c(c2-c2ccc(OC)c(OC)c2)-c2oncc2CC3)cc1`, the growth in the test with HT29 colon was 80%; in the test with SNB-75 CNS it was 94.2%; with SNB-19 CNS, 96.9%; in the test with U251 CNS, 85.3%; in the test with PC-3 prostate it was 88.3%; in the test on SK-MEL-5 melanoma, 81.8%. Also, the growth in the test on UACC-62 melanoma was 73.3%; in the test with LOX IMVI melanoma, 58.1%; in the test on SK-MEL-28 melanoma it was 75.1%; in the test with SK-MEL-2 melanoma, 92.8%; in the test on EKVX NSCLC it was 92.6%; in the test with SN12C renal, 88.4%. Also, the growth was 79.1% with UO-31 renal; 103% in the test on TK-10 renal; 55.7% in the test on ACHN renal; 80.6% with CAKI-1 renal; 83.5% with A498 renal; 50.4% in the test on CCRF-CEM leukemia. The growth in the test with MOLT-4 leukemia is 72.6%.
As for `Cc1nn(-c2ccc(Cl)cc2)c2nc3c(nc12)C(=O)C(=O)c1ccccc1-3`, the growth in the test on HT29 colon was 4.77% (active); in the test with SNB-75 CNS it was -2.08% (active); in the test on SNB-19 CNS, 62.4%; in the test with U251 CNS it was 77.5%; in the test with PC-3 prostate, 73.9%; in the test on SK-MEL-5 melanoma, 43.8%. For the same compound, the growth in the test on UACC-62 melanoma is 73.3%; in the test on LOX IMVI melanoma it was 62.6%; in the test with SK-MEL-28 melanoma, 67.2%; in the test with SK-MEL-2 melanoma, 99.1%; in the test with EKVX NSCLC it was 64%; with SN12C renal, 78.7%. The growth with UO-31 renal was 59.8%; with TK-10 renal, 144%; in the test on ACHN renal it was 81.2%; in the test on CAKI-1 renal, 69.8%; with A498 renal, 59.4%.
For the compound `Cc1c(C(N)=O)sc2c1c(=O)n(Cc1ccccc1)c1nnc(SCC(=O)Nc3ccc(Cl)cc3)n21`, the growth is 37.1% with HT29 colon; -52% (active) in the test on SNB-75 CNS; 58% in the test on SNB-19 CNS; 20.2% with U251 CNS; 38.1% with PC-3 prostate; 51.8% with SK-MEL-5 melanoma. The growth in the test with UACC-62 melanoma is 57.6%; in the test with LOX IMVI melanoma, 41.8%; with SK-MEL-28 melanoma it was 17.3%; in the test with SK-MEL-2 melanoma, 0.559% (active); in the test on EKVX NSCLC, 50.2%; in the test on SN12C renal, 50.8%. Also, the growth with UO-31 renal was 75.5%; with TK-10 renal, -22.9% (active); with ACHN renal it was 32.7%; with CAKI-1 renal, 77%; with A498 renal, 40.1%.
For the compound `Cn1cc(-c2csc(-c3cn(C)c4ncccc34)n2)c2cc(Br)cnc21`, the growth was 100% in the test with HT29 colon; 73.1% in the test on SNB-75 CNS; 98.5% in the test on SNB-19 CNS; 87.9% in the test with U251 CNS; 68.5% in the test with PC-3 prostate; 79.3% with SK-MEL-5 melanoma. The growth in the test with UACC-62 melanoma was 82.9%; with LOX IMVI melanoma, 81.9%; in the test with SK-MEL-28 melanoma it was 92.1%; in the test with SK-MEL-2 melanoma it was 111%; in the test with EKVX NSCLC it was 84.4%; in the test with SN12C renal, 89.4%. Also, the growth in the test on UO-31 renal was 100%; with TK-10 renal it was 115%; with ACHN renal, 95.5%; with CAKI-1 renal, 85.3%; with A498 renal, 79%; in the test on CCRF-CEM leukemia, 80%. In addition, the growth with MOLT-4 leukemia was 85%.
In the case of `Cc1cc2cn3c4cccnc4[nH]c(=O)c3c2cc1C`, the growth in the test on HT29 colon was -76.3% (active); in the test with SNB-75 CNS, 79.3%; in the test with SNB-19 CNS, 56.4%; in the test on U251 CNS it was -71.2% (active); in the test with PC-3 prostate, 67.7%; in the test with SK-MEL-5 melanoma, 44.4%. In addition, the growth is 61.2% in the test on UACC-62 melanoma; -68.5% (active) with LOX IMVI melanoma; 86.6% with SK-MEL-28 melanoma; 58.2% with SK-MEL-2 melanoma; 76.7% with EKVX NSCLC; 22.5% in the test with SN12C renal. In addition, the growth is 58.9% in the test with UO-31 renal; 61.3% in the test on TK-10 renal; 82.1% in the test with ACHN renal; 75.7% with CAKI-1 renal; 95.8% with A498 renal; 4.5% (active) in the test with CCRF-CEM leukemia. In the test with MOLT-4 leukemia, the growth is 18.4%.
As to `NC(=O)NN=C(C1CC1)C1CC1`, the growth with HT29 colon was 103%; in the test on SNB-75 CNS, 92.6%; in the test with SNB-19 CNS, 106%; in the test with U251 CNS, 98.4%; in the test on PC-3 prostate, 112%; in the test with SK-MEL-5 melanoma, 111%. Besides, the growth in the test with UACC-62 melanoma is 110%; with LOX IMVI melanoma, 95.9%; in the test on SK-MEL-28 melanoma it was 116%; with SK-MEL-2 melanoma, 110%; with EKVX NSCLC, 103%; in the test on SN12C renal, 108%. The growth was 82.1% in the test on UO-31 renal; 101% in the test on TK-10 renal; 95.4% in the test with ACHN renal; 103% with CAKI-1 renal; 107% in the test with A498 renal; 125% in the test with CCRF-CEM leukemia. Moreover, the growth in the test with MOLT-4 leukemia was 82.8%; in the test on SR leukemia, 85.6%.
`Cn1cc(-c2csc(-c3c[nH]c4ncccc34)n2)c2cc(Br)cnc21`: the growth was 50.6% in the test on HT29 colon; -28.8% (active) with SNB-75 CNS; 50.5% with SNB-19 CNS; 3.32% (active) in the test on U251 CNS; 34.9% in the test on PC-3 prostate; 35.8% with SK-MEL-5 melanoma. The growth in the test with UACC-62 melanoma is 32.5%; in the test with LOX IMVI melanoma it was 20.5%; with SK-MEL-28 melanoma it was 27.7%; with SK-MEL-2 melanoma, 78.2%; in the test with EKVX NSCLC, 24.2%; with SN12C renal it was 4.21% (active). The growth in the test with UO-31 renal is 28.8%; in the test on TK-10 renal it was -21.8% (active); in the test on ACHN renal it was 29.6%; with CAKI-1 renal, 12.5%; in the test with A498 renal it was 71.7%; with CCRF-CEM leukemia, 68%. In addition, the growth in the test with MOLT-4 leukemia was 76.2%.
Turning to `O=c1[nH]c(=O)n(C2CC(O)C(CO)O2)cc1C(F)(F)F` (centres undefined), the growth in the test with HT29 colon was 68.7%; in the test with SNB-75 CNS it was 57.6%; in the test with SNB-19 CNS, 55.6%; in the test with U251 CNS it was 42%; in the test on PC-3 prostate, 74.8%; with SK-MEL-5 melanoma, 29.8%. The growth in the test with UACC-62 melanoma is 29.6%; in the test with LOX IMVI melanoma it was 18.3%; in the test on SK-MEL-28 melanoma, 75.2%; in the test with SK-MEL-2 melanoma it was -17.8% (active); in the test with EKVX NSCLC, 86.6%; in the test on SN12C renal, 28.6%. For the same compound, the growth in the test with UO-31 renal was 23.5%; in the test with TK-10 renal, 64.8%; with ACHN renal, 24.6%; in the test with CAKI-1 renal, 66.2%; with A498 renal it was 42.3%; in the test with CCRF-CEM leukemia it was -30.2% (active). For the same compound, the growth in the test on MOLT-4 leukemia was 31.8%.
